The values below come from PubChem BioAssay (NCI).

Assay in all cases: NCI-60 one-dose screen, 48 h (100 = growth as untreated, 0 = no growth, -100 = all killed)
One assay concerns MOLT-4 leukemia. The conditions noted are these: 10 µM.
A further assay deals with RPMI-8226 leukemia. The conditions noted are these: 10 µM.
A further assay has as its system OVCAR-8 ovarian. The conditions noted are these: 10 µM.
Another assay has as its system OVCAR-5 ovarian. The conditions noted are these: 10 µM.
The subject of the next assay is OVCAR-4 ovarian. The conditions noted are these: 10 µM.
A further assay deals with SK-OV-3 ovarian. The conditions noted are these: 10 µM.
Another assay has as its system IGROV1 ovarian. The conditions noted are these: 10 µM.
Another assay relates to OVCAR-3 ovarian. The conditions noted are these: 10 µM.
In a further assay the test system is HS 578T breast. The conditions noted are these: 10 µM.
The test system of the next assay is NCI/ADR-RES ovarian. The conditions noted are these: 10 µM.
A further assay relates to T-47D breast. The conditions noted are these: 10 µM.
A further assay concerns BT-549 breast. The conditions noted are these: 10 µM.
The test system of a further assay is MDA-MB-435 melanoma. The conditions noted are these: 10 µM.
For the next assay, the system named is SW-620 colon. The conditions noted are these: 10 µM.
In a further assay the test system is MCF7 breast. The conditions noted are these: 10 µM unless noted.
The test system of the next assay is HCT-116 colon. The conditions noted are these: 10 µM.
The next assay deals with HCC-2998 colon. The conditions noted are these: 10 µM.
The next assay relates to KM12 colon. The conditions noted are these: 10 µM.
Another assay concerns SR leukemia. The conditions noted are these: 10 µM.

Several values for one entry are separate records, joined by “and”; a condition that tells them apart may be missing. Identical values can stand only once. Compounds without any hit were thinned out: in the full panel of roughly 83,000, 20% have a hit.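 96-well plates, one dose, 48 hours. Percent growth reported; active if below 10.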 Activity calls are given as the source filed them.

`[Cl][Hg][c]1ccc2ccccc2c1`: the growth was -1.79% (active) in the assay with MOLT-4 leukemia; -11.1% (active) with RPMI-8226 leukemia; -43.9% (active) in the assay with OVCAR-8 ovarian; -13.7% (active) in the assay with OVCAR-5 ovarian; -89.7% (active) in the assay on OVCAR-4 ovarian; 2.89% (active) in the assay with SK-OV-3 ovarian. In addition, the growth in the assay with IGROV1 ovarian was -76.6% (active); in the assay with OVCAR-3 ovarian, -97.8% (active); with HS 578T breast it was 2.36% (active); in the assay on NCI/ADR-RES ovarian it was 63.9% (inactive); in the assay on T-47D breast, -56.8% (active); in the assay with BT-549 breast it was -99% (active). Further, the growth in the assay with MDA-MB-435 melanoma is -76.2% (active); with SW-620 colon, -92.4% (active); in the assay on MCF7 breast, -61.5% (active); in the assay with HCT-116 colon, -100% (active); with HCC-2998 colon it was -49% (active); with KM12 colon, 1.74% (active).

Consider `C/C1=C\[C@H](C)C[C@H](C)OC(=O)C[C@H](c2ccc(O)cc2)NC(=O)[C@@H](Cc2c(Br)[nH]c3ccccc23)N(C)C(=O)[C@H](C)NC(=O)[C@@H](C)C1`, for which the growth with MOLT-4 leukemia is 2.89% (active); in the assay with SR leukemia it was -3.88% (active); with OVCAR-5 ovarian, -35.1% (active); in the assay with OVCAR-4 ovarian it was -54.6% (active); in the assay with SK-OV-3 ovarian it was -20.9% (active); in the assay on IGROV1 ovarian, -79.1% (active). Also, the growth in the assay with OVCAR-3 ovarian was -44.9% (active); in the assay on HS 578T breast, -40.4% (active); in the assay on NCI/ADR-RES ovarian, -21.9% (active); in the assay on T-47D breast, 4.52% (active); in the assay with BT-549 breast it was -76.6% (active); in the assay on MDA-MB-435 melanoma, -12.2% (active). For the same molecule, the growth in the assay with SW-620 colon is 6.45% (active); in the assay with MCF7 breast, 9.48% (active); in the assay on HCT-116 colon it was 0.922% (active); with HCC-2998 colon it was -86.3% (active); in the assay on KM12 colon, -4.41% (active).

With `COc1cc2c(cc1OC)C13CCN4CC5=CCOC6CC(=O)N2C1C6C5CC43` (stereo not drawn), the growth is 109% (inactive) and 86.6% (inactive) in the assay on MOLT-4 leukemia; 56.5% (inactive) with RPMI-8226 leukemia; 99.7% (inactive) and 113% (inactive) in the assay with OVCAR-8 ovarian; 98.2% (inactive) and 83.9% (inactive) in the assay on OVCAR-5 ovarian; 113% (inactive) and 102% (inactive) with OVCAR-4 ovarian; 101% (inactive) and 114% (inactive) in the assay on SK-OV-3 ovarian. In addition, the growth with IGROV1 ovarian is 106% (inactive); in the assay with OVCAR-3 ovarian, 115% (inactive) and 107% (inactive); in the assay on HS 578T breast, 114% (inactive) and 96.4% (inactive); in the assay on NCI/ADR-RES ovarian, 116% (inactive) and 66.9% (inactive); with T-47D breast, 96.9% (inactive) and 109% (inactive); with MDA-MB-435 melanoma it was 112% (inactive) and 110% (inactive). Further, the growth is 115% (inactive) and 106% (inactive) in the assay on SW-620 colon; 94.8% (inactive) and 98.6% (inactive) with MCF7 breast; 99.4% (inactive) and 102% (inactive) in the assay on HCT-116 colon; -56.9% (active) in the assay with HCC-2998 colon; 101% (inactive) and 100% (inactive) with KM12 colon.

Regarding `CC(C)(C)OOC(=O)/C=C\C(=O)OOC(C)(C)C`, the growth in the assay with MOLT-4 leukemia is 107% (inactive); in the assay on SR leukemia, 93.5% (inactive); with OVCAR-8 ovarian it was 97.4% (inactive); with OVCAR-5 ovarian, 99.3% (inactive); with OVCAR-4 ovarian, 104% (inactive); with SK-OV-3 ovarian it was 108% (inactive). The growth in the assay on OVCAR-3 ovarian was 113% (inactive); in the assay with HS 578T breast, 113% (inactive); in the assay on NCI/ADR-RES ovarian it was 109% (inactive); with T-47D breast it was 101% (inactive); in the assay on BT-549 breast, 104% (inactive); in the assay on MDA-MB-435 melanoma it was 119% (inactive). Also, the growth is 98.7% (inactive) in the assay with SW-620 colon; 98.7% (inactive) with MCF7 breast; 106% (inactive) in the assay on HCT-116 colon; 104% (inactive) in the assay on HCC-2998 colon; 94.6% (inactive) in the assay on KM12 colon.

Take `COC12c3c(C)cc(O)c4c(=O)occ(c34)C(=O)C1C13COC(=O)c4c(O)cc(C)c(c41)C(=O)C2C3OC(C)=O` (stereo not drawn): the growth with MOLT-4 leukemia was 102% (inactive); with SR leukemia, 92.4% (inactive); in the assay on OVCAR-8 ovarian it was 105% (inactive); in the assay on OVCAR-5 ovarian, 91.4% (inactive); in the assay on OVCAR-4 ovarian, 100% (inactive); in the assay with SK-OV-3 ovarian, 93.4% (inactive). For the same molecule, the growth is 105% (inactive) with OVCAR-3 ovarian; 112% (inactive) in the assay on HS 578T breast; 97.1% (inactive) in the assay with NCI/ADR-RES ovarian; 94% (inactive) in the assay on T-47D breast; 173% (inactive) with MDA-MB-435 melanoma; 99.7% (inactive) with SW-620 colon. In addition, the growth in the assay with HCT-116 colon is 99.1% (inactive); with HCC-2998 colon, 97.3% (inactive); in the assay on KM12 colon, 103% (inactive).

For `CC12OOC(c3ccccc31)c1c2ccc2ccccc12` (stereo not drawn), the growth is -58.3% (active) in the assay with MOLT-4 leukemia; -18.8% (active) in the assay with SR leukemia; 66.1% (inactive) in the assay with OVCAR-5 ovarian; -57.7% (active) with OVCAR-4 ovarian; 95.8% (inactive) in the assay on SK-OV-3 ovarian; -92.4% (active) in the assay on OVCAR-3 ovarian. Further, the growth in the assay on HS 578T breast was 91.6% (inactive); with NCI/ADR-RES ovarian, 50.3% (inactive); with T-47D breast it was -28.8% (active); with BT-549 breast it was -82.2% (active); in the assay with MDA-MB-435 melanoma, 46.2% (inactive); in the assay on SW-620 colon, -52.1% (active). In addition, the growth with MCF7 breast was 48.5% (inactive); in the assay with HCT-116 colon, -94.5% (active); in the assay on HCC-2998 colon it was -91.7% (active); in the assay on KM12 colon, -53.1% (active).

As for `CC(Cc1ccc2c(c1)OCO2)NN` (stereo not drawn), the growth in the assay on MOLT-4 leukemia is 78.4% (inactive); in the assay on RPMI-8226 leukemia, 91.8% (inactive); in the assay with OVCAR-8 ovarian, 97.7% (inactive); in the assay with OVCAR-5 ovarian, 100% (inactive); in the assay on OVCAR-4 ovarian, 106% (inactive); in the assay on SK-OV-3 ovarian, 84.8% (inactive). Besides, the growth in the assay with IGROV1 ovarian is 100% (inactive); in the assay with OVCAR-3 ovarian, 112% (inactive); in the assay with HS 578T breast, 93.3% (inactive); with NCI/ADR-RES ovarian, 98.5% (inactive); in the assay on T-47D breast, 77.5% (inactive); in the assay with SW-620 colon, 98.7% (inactive). Also, the values for the growth with HCT-116 colon, in the assay with HCC-2998 colon and in the assay on KM12 colon were 85.4% (inactive), 101% (inactive) and 103% (inactive), respectively.

In the case of `ClCc1ccc2ccccc2n1`, the growth was 81.3% (inactive) in the assay on MOLT-4 leukemia; 98.6% (inactive) in the assay on RPMI-8226 leukemia; 101% (inactive) in the assay with OVCAR-8 ovarian; 83.4% (inactive) with OVCAR-5 ovarian; 101% (inactive) in the assay with OVCAR-4 ovarian; 113% (inactive) in the assay on SK-OV-3 ovarian. In addition, the growth with IGROV1 ovarian was 78.2% (inactive); in the assay with OVCAR-3 ovarian, 99% (inactive); in the assay with HS 578T breast it was 97.4% (inactive); with NCI/ADR-RES ovarian, 98.4% (inactive); with T-47D breast, 87% (inactive); with MDA-MB-435 melanoma, 93.9% (inactive). For the same molecule, the growth with SW-620 colon was 114% (inactive); in the assay with MCF7 breast, 103% (inactive); with HCT-116 colon, 91.1% (inactive); with HCC-2998 colon it was 105% (inactive); in the assay on KM12 colon it was 103% (inactive).

Turning to `COc1ccc(/C=C\[N+](=O)[O-])cc1OC`, the growth was 85.7% (inactive) and 65.5% (inactive) in the assay on MOLT-4 leukemia; 20.7% (inactive) and -31.7% (active) in the assay on RPMI-8226 leukemia; 73.9% (inactive) and 75.7% (inactive) in the assay on OVCAR-8 ovarian; 110% (inactive) and 79.4% (inactive) in the assay with OVCAR-5 ovarian; 73.7% (inactive) and 80.5% (inactive) in the assay on OVCAR-4 ovarian; 106% (inactive) and 95.9% (inactive) in the assay with SK-OV-3 ovarian. For the same molecule, the growth in the assay on IGROV1 ovarian is -5.78% (active) and 59.2% (inactive); in the assay with OVCAR-3 ovarian it was 55.6% (inactive) and 37% (inactive); in the assay on HS 578T breast it was 71.2% (inactive) and 94.4% (inactive); in the assay on NCI/ADR-RES ovarian it was 91.3% (inactive) and 86.9% (inactive); in the assay with T-47D breast, 62.8% (inactive) and 42.3% (inactive); with MDA-MB-435 melanoma it was 12.3% (inactive) and 31.1% (inactive). The growth in the assay with SW-620 colon was 37.7% (inactive) and 55.6% (inactive); with HCT-116 colon it was 13.2% (inactive) and 0.137% (active); in the assay on HCC-2998 colon, 61% (inactive) and 54.3% (inactive); in the assay with KM12 colon it was 33.7% (inactive) and 57.2% (inactive).
